{
  "source": "PubChem BioAssay AID743468",
  "about": "(Broad Institute, 2014)",
  "test": "change in PGC-1a target gene PDK4 expression, dose response, C2C12 myotubes, RT-qPCR, cherry-pick (AID 743468)",
  "conditions": "PGC-1a adenovirus, PDK4 mRNA qPCR; series mostly up to 19.5 µM",
  "note": "The list shows a part of the results. Active and inactive are the calls of the source.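 The calls were made as follows: active = fitted curve reaching a 40% PDK4 expression rise at or below the top valid tested dose; inconclusive = no clear call, values can overlap the other calls; inactive = the rest, including shifts the wrong way.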",
  "data": [
    {"smiles": "N#Cc1ccc(-c2ccc(C3[C@@H]4CN(S(=O)(=O)c5ccc(F)cc5)C[C@H]3N4)cc2)cc1", "note": "(stereo partly specified)", "values": [
      {"measurement": "outcome", "value": "inactive"}
    ]}
  ]
}
